“And” between values parts separate entries of the source, which are not always exact repeats. Equal values may be shown once. Hit rate of the full screen: of about 5,500 compounds, about 2,000 (36%) were called active. Inconclusive results (about 18%) are left out. Cut-off read from the data, not from the text of the source: active = normalized growth mostly below about 0.91 (no sharp cut-off); inconclusive = no clear call, values can overlap the other calls; inactive = mostly above about 0.92. The list shows a part of the results.
Test: chemical genetic growth profiling, strain panel (AID 1159580);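 note: tested at 20 µM; growth read once vehicle control cultures reached saturation at 30 °C; 1 = growth at the plate median or of vehicle wells; lower values mean less growth of the strain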
Settings: S. cerevisiae deletion strains, growth OD
[1] = locus YAL013W, strain DEP1, hits give low values
[2] = locus YBR229C, strain ROT2, hits give low values
[3] = locus YCL061C, strain MRC1, hits give low values
[4] = locus YDL101C, strain DUN1, hits give low values
[5] = locus YDL134C, strain PPH21, hits give low values
[6] = locus YEL061C, strain CIN8, hits give low values
[7] = locus YGR078C, strain PAC10, hits give low values
[8] = locus YHR030C, strain SLT2, hits give low values
[9] = locus YJL187C, strain SWE1, hits give low values
[10] = locus YJR043C, strain POL32, hits give low values
[11] = locus YLR039C, strain RIC1, hits give low values
[12] = locus YLR262C, strain YPT6, hits give low values
[13] = locus YMR307W, strain GAS1, hits give low values
[14] = locus YNL322C, strain KRE1, hits give low values
[15] = locus YPL055C, strain LGE1, hits give low values
[16] = locus YPL241C, strain CIN2, hits give low values

Measured: normalized growth

CC1(C)[C@@H]2CC[C@@]1(C)C(=O)C2
inactive: [1] 0.962 | locus YAL021C, strain ccr4, hits give low values 0.97 | locus YAL026C, strain drs2, hits give low values 1.03 | locus YAL030W, strain snc1, hits give low values 1.02 | locus YBL061C, strain skt5, hits give low values 1.02 | locus YBR009C, strain hhf1, hits give low values 1.01 | locus YBR021W, strain FUR4, hits give low values 1 | locus YBR023C, strain chs3, hits give low values 1.01 | locus YBR171W, strain sec66, hits give low values 1.02 | [2] 0.99 | locus YBR231C, strain swc5, hits give low values 1.01 | locus YBR279W, strain paf1, hits give low values 0.993 | locus YCL011C, strain gbp2, hits give low values 1 | locus YCL016C, strain dcc1, hits give low values 0.987 | locus YCL029C, strain bik1, hits give low values 1 | [3] 1.02 | locus YCL069W, strain vba3, hits give low values 1.02 | locus YCR088W, strain abp1, hits give low values 1.01 | locus YDL005C, strain med2, hits give low values 1.01 | locus YDL035C, strain GPR1, hits give low values 1.01 | locus YDL040C, strain nat1, hits give low values 1 | locus YDL074C, strain BRE1, hits give low values 1.02 | [4] 1 | [5] 0.994 | locus YDL185W, strain tfp1, hits give low values 1 | locus YDL192W, strain arf1, hits give low values 1 | locus YDR001C, strain nth1, hits give low values 1.01 | locus YDR069C, strain doa4, hits give low values 1.02 | locus YDR101C, strain arx1, hits give low values 0.995 | locus YDR137W, strain rgp1, hits give low values 1.02 | locus YDR159W, strain sac3, hits give low values 1.06 | locus YDR162C, strain NBP2, hits give low values 1.01 | locus YDR195W, strain ref2 0.972 | locus YDR297W, strain sur2, hits give low values 1.02 | locus YDR318W, strain mcm21, hits give low values 0.996 | locus YDR334W, strain swr1, hits give low values 1.01 | locus YDR335W, strain msn5, hits give low values 0.993 | locus YDR388W, hits give low values 1.01 | locus YDR392W, strain spt3, hits give low values 0.902 | locus YDR502C, strain sam2, hits give low values 0.995 | locus YEL003W, strain gim4, hits give low values 1.01 | locus YEL037C, strain rad23, hits give low values 1 | locus YEL061C, strain CIN8 (second series), hits give low values 1 | [6] 1 | locus YER015W, strain faa2, hits give low values 1.01 | locus YER016W, strain bim1, hits give low values 1.01 | locus YER110C, hits give low values 1.01 | locus YER111C, strain swi4, hits give low values 1.01 | locus YER155C, strain BEM2 (second series), hits give low values 1.02 | locus YER155C, strain BEM2, hits give low values 0.982 | locus YER167W, strain BCK2, hits give low values 0.992 | locus YFR010W, strain ubp6, hits give low values 1.02 | locus YGL078C, strain dbp3, hits give low values 0.996 | locus YGL086W, strain mad1, hits give low values 0.995 | locus YGL167C, strain pmr1, hits give low values 1.01 | locus YGL173C, strain kem1, hits give low values 1.03 | locus YGL227W, strain vid30, hits give low values 1.01 | locus YGL240W, strain doc1, hits give low values 1.01 | locus YGL248W, strain PDE1, hits give low values 0.99 | locus YGL253W, strain hxk2, hits give low values 1.02 | [7] 1.01 | locus YGR135W, strain pre9, hits give low values 0.996 | locus YGR252W, strain gcn5, hits give low values 0.937 | locus YHR013C, strain ard1, hits give low values 0.991 | locus YHR027C, strain rpn1, hits give low values 1.02 | [8] 1 and 1.03 | locus YHR079C, strain IRE1 (second series), hits give low values 0.997 | locus YHR079C, strain IRE1, hits give low values 1.05 | locus YHR094C, strain hxt1, hits give low values 1 | locus YHR129C, strain ARP1, hits give low values 1 | locus YHR142W, strain chs7, hits give low values 0.989 | locus YHR200W, strain rpn10, hits give low values 1 | locus YIL066C, strain RNR3, hits give low values 1.03 | locus YIL073C, strain SPO22, hits give low values 1.02 | locus YIL125W, strain kgd1, hits give low values 1 | locus YIR030C, strain dcg1, hits give low values 0.996 | locus YJL092W, strain hpr5, hits give low values 1.01 | locus YJL095W, strain BCK1 (second series), hits give low values 1.01 | locus YJL095W, strain BCK1, hits give low values 1.02 and 1.05 | locus YJL115W, strain asf1, hits give low values 1.01 | locus YJL129C, strain trk1, hits give low values 1.03 | locus YJL134W, strain LCB3, hits give low values 0.995 | locus YJL154C, strain vps35, hits give low values 1.01 | locus YJL164C, strain tpk1, hits give low values 0.98 | locus YJL166W, strain qcr8, hits give low values 1.03 | locus YJL168C, strain set2, hits give low values 1.01 | locus YJL187C, strain SWE1 (second series), hits give low values 1.01 | [9] 1 | [10] 1.01 | locus YJR066W, strain TOR1, hits give low values 0.973 | locus YKL009W, strain mrt4, hits give low values 0.987 | locus YKL068W, hits give low values 0.992 | locus YKL085W, strain MDH1 (second series), hits give low values 1.01 | locus YKL085W, strain MDH1, hits give low values 1.01 | locus YKL160W, strain elf1, hits give low values 0.976 | locus YKR001C, strain vps1, hits give low values 0.992 | locus YKR026C, strain gcn3, hits give low values 1.01 | locus YKR091W, strain srl3, hits give low values 0.996 | locus YLL001W, strain dnm1, hits give low values 0.962 | locus YLL026W, hits give low values 1.01 | locus YLL041C, strain sdh2, hits give low values 1.01 | locus YLR027C, strain aat2, hits give low values 1.01 | [11] 1.03 | locus YLR058C, strain SHM2, hits give low values 1 | locus YLR102C, strain apc9, hits give low values 0.992 | locus YLR113W, strain HOG1, hits give low values 1.05 | locus YLR221C, strain rsa3, hits give low values 1.05 | locus YLR258W, strain gsy2, hits give low values 0.986 | locus YLR262C, strain YPT6 (second series), hits give low values 1.01 | [12] 1.05 | locus YLR268W, strain sec22, hits give low values 0.987 | locus YLR320W, strain mms22, hits give low values 1.04 | locus YLR330W, strain CHS5, hits give low values 0.996 | locus YLR342W, strain FKS1 (second series), hits give low values 1.02 | locus YLR342W, strain FKS1, hits give low values 1.01 | locus YLR357W, strain rsc2, hits give low values 0.993 | locus YLR370C, strain arc18, hits give low values 1.01 | locus YLR371W, strain rom2, hits give low values 1 | locus YLR384C, strain iki3, hits give low values 1.02 | locus YLR418C, strain cdc73, hits give low values 0.994 | locus YML016C, strain PPZ1, hits give low values 0.997 | locus YML032C, strain rad52, hits give low values 1 | locus YML120C, strain ndi1, hits give low values 0.981 | locus YML124C, strain tub3, hits give low values 1.01 | locus YMR058W, strain fet3, hits give low values 1.03 | locus YMR078C, strain ctf18, hits give low values 1.01 | locus YMR125W, strain sto1, hits give low values 0.987 | locus YMR129W, hits give low values 1 | locus YMR205C, strain PFK2, hits give low values 1 | locus YMR223W, strain ubp8, hits give low values 1 | locus YMR231W, strain pep5, hits give low values 1.01 | [13] 0.98 | locus YNL067W, strain RPL9B, hits give low values 1 | locus YNL071W, strain lat1, hits give low values 1.01 | locus YNL183C, strain NPR1, hits give low values 0.985 | locus YNL209W, strain ssb2, hits give low values 0.991 | locus YNL233W, strain BNI4, hits give low values 1.01 | locus YNL248C, strain rpa49, hits give low values 1.04 | locus YNL250W, strain rad50, hits give low values 1.03 | locus YNL271C, strain bni1, hits give low values 1 | locus YNL298W, strain CLA4, hits give low values 0.99 | locus YNL307C, strain MCK1, hits give low values 0.997 | locus YNL322C, strain KRE1 (second series), hits give low values 1.01 | [14] 0.985 | locus YNR049C, strain mso1, hits give low values 1.01 | locus YNR052C, strain pop2, hits give low values 0.999 | locus YOL012C, strain htz1 1.32 | locus YOL147C, strain pex11, hits give low values 1 | locus YOR001W, strain rrp6, hits give low values 1.07 | locus YOR061W, strain CKA2, hits give low values 1.01 | locus YOR069W, strain VPS5, hits give low values 1 | locus YOR070C, strain gyp1, hits give low values 1.03 | locus YOR080W, strain dia2, hits give low values 1.01 | locus YOR083W, strain WHI5, hits give low values 0.973 | locus YOR106W, strain vam3, hits give low values 0.991 | locus YOR136W, strain idh2, hits give low values 0.991 | locus YOR144C, strain elg1, hits give low values 0.996 | locus YOR184W, strain ser1, hits give low values 0.992 | locus YOR231W, strain MKK1, hits give low values 1.05 | locus YOR265W, strain rbl2, hits give low values 1 | locus YOR270C, strain vph1, hits give low values 1.06 | locus YOR290C, strain snf2, hits give low values 0.969 | locus YOR316C, strain cot1, hits give low values 0.999 | locus YPL051W, strain arl3, hits give low values 0.997 | [15] 1 | locus YPL078C, strain atp4, hits give low values 0.966 | locus YPL106C, strain sse1, hits give low values 1.01 | locus YPL240C, strain hsp82, hits give low values 1.01 | [16] 1 | locus YPL256C, strain CLN2, hits give low values 1.01 | locus YPR119W, strain clb2, hits give low values 0.998 | locus YPR141C, strain kar3, hits give low values 0.986 | locus YPR163C, strain tif3, hits give low values 0.999 | locus YPR167C, strain met16, hits give low values 1 | strain wtn01, hits give low values 0.987

COC(OC)c1ccc(C#N)c(=S)[nH]1
inactive: [1] 1.01 | [2] 1.02 | [3] 1.01 | [4] 1 | [5] 1.01 | locus YDR150W, strain NUM1, hits give low values 0.996 | [6] 1.01 | [7] 0.989 | [8] 1.08 | locus YHR087W, strain rtc3, hits give low values 1.03 | [9] 0.994 | [10] 1.01 | locus YJR075W, strain HOC1, hits give low values 1 | [11] 1.05 | locus YLR058C, strain SHM2 (second series), hits give low values 1.01 | locus YLR085C, strain ARP6, hits give low values 1.16 | [12] 1 | locus YML094W, strain GIM5, hits give low values 1.04 | locus YMR219W, strain ESC1, hits give low values 1.01 | locus YMR263W, strain SAP30, hits give low values 1.02 | [13] 1.06 | locus YNL153C, strain GIM3, hits give low values 1 | locus YNL298W, strain CLA4 (second series), hits give low values 1.02 | [14] 1.01 | locus YNR030W, strain Alg12, hits give low values 0.992 | [15] 1.04 | [16] 1.11 | locus YPR135W, strain CTF4, hits give low values 1.1
